Results from the supplement of paper PMC7411054.
Where a name gives a salt, the structure may show the parent alone.

Tests used:
Test in all cases: phenotypically active (imaging signature differs from DMSO and reproducible) at any of 0.3-9 uM (binary (1 = active, 0 = inactive)); higher = active
Details in all cases: treatment time: 24 h
[1] = test system: A549-ACTB-RAB5A
Outline: (§1)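 Cells from fifteen gene-edited reporter lines (A549, HepG2 and WPMY1) were treated for 24 h at 0.3, 1, 3 or 9 µM and imaged live, four wells per condition. Features were normalised per well to solvent control wells. A condition deviated if ≥3 of 4 wells passed the 95th percentile of control Euclidean distances and was reproducible if its median replicate Pearson correlation beat the 95th percentile of non-replicates; phenotypic activity needed both.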

[2] = test system: A549-CANX-COX4
Outline: as §1

[3] = test system: A549-GM130-SQSTM1
Outline: as §1

[4] = test system: A549-TP53BP1-CLTA
Outline: as §1

[5] = test system: A549-TUBA1B-RELA
Outline: as §1

[6] = test system: HepG2-ACTB-RAB5A
Outline: as §1

[7] = test system: HepG2-CANX-COX4
Outline: as §1

[8] = test system: HepG2-GM130-SQSTM1
Outline: as §1

[9] = test system: HepG2-TP53BP1-CLTA
Outline: as §1

[10] = test system: HepG2-TUBA1B-RELA
Outline: as §1

[11] = test system: WPMY1-ACTB-RAB5A
Outline: as §1

[12] = test system: WPMY1-CANX-COX4
Outline: as §1

[13] = test system: WPMY1-GM130-SQSTM1
Outline: as §1

[14] = test system: WPMY1-TP53BP1-CLTA
Outline: as §1

[15] = test system: WPMY1-TUBA1B-RELA
Outline: as §1

Measured: phenotypically active

CCCC(CCC)C(=O)O [Valproic acid, sodium salt]
inactive: [1] 0 | [2] 0 | [3] 0 | [4] 0 | [5] 0 | [6] 0 | [7] 0 | [8] 0 | [9] 0 | [10] 0 | [11] 0 | [12] 0 | [13] 0 | [14] 0 | [15] 0

O=c1[nH]cnc2ccccc12
inactive: [1] 0 | [2] 0 | [3] 0 | [4] 0 | [5] 0 | [6] 0 | [7] 0 | [8] 0 | [9] 0 | [10] 0 | [11] 0 | [12] 0 | [13] 0 | [14] 0 | [15] 0

COc1ccc2c(c1)c(CC(=O)O)c(C)n2C(=O)c1ccc(Cl)cc1 [indomethacin]
inactive: [1] 0 | [2] 0 | [3] 0 | [4] 0 | [5] 0 | [6] 0 | [7] 0 | [8] 0 | [9] 0 | [10] 0 | [11] 0 | [12] 0 | [13] 0 | [14] 0 | [15] 0

C1CCN2C[C@@H]3C[C@@H](CN4CCCC[C@@H]34)[C@H]2C1 [Sparteine (-)]
inactive: [1] 0 | [2] 0 | [3] 0 | [4] 0 | [5] 0 | [6] 0 | [7] 0 | [8] 0 | [9] 0 | [10] 0 | [11] 0 | [12] 0 | [13] 0 | [14] 0 | [15] 0

CN(C)C(=N)NC(=N)N [Metformin hydrochloride]
inactive: [1] 0 | [2] 0 | [3] 0 | [4] 0 | [5] 0 | [6] 0 | [7] 0 | [8] 0 | [9] 0 | [10] 0 | [11] 0 | [12] 0 | [13] 0 | [14] 0 | [15] 0

CCCNC(C)C(=O)Nc1c(C)csc1C(=O)OC (stereo not given) [articaine]
inactive: [1] 0 | [2] 0 | [3] 0 | [4] 0 | [5] 0 | [6] 0 | [7] 0 | [8] 0 | [9] 0 | [10] 0 | [11] 0 | [12] 0 | [13] 0 | [14] 0 | [15] 0

O=[N+]([O-])c1c(Nc2cc(F)cc(Cl)c2)ccc2nonc12
inactive: [1] 0 | [2] 0 | [3] 0 | [4] 0 | [5] 0 | [6] 0 | [7] 0 | [8] 0 | [9] 0 | [10] 0 | [11] 0 | [12] 0 | [13] 0 | [14] 0 | [15] 0

COCC(=O)N[C@@H](Cc1ccc(-c2cc(Cl)cc(Cl)c2)cc1)[C@H](O)[C@@H](O)C(=O)O
inactive: [1] 0 | [2] 0 | [3] 0 | [4] 0 | [5] 0 | [6] 0 | [7] 0 | [8] 0 | [9] 0 | [10] 0 | [11] 0 | [12] 0 | [13] 0 | [14] 0 | [15] 0

NS(=O)(=O)Cc1noc2ccccc12 [zonisamide]
inactive: [1] 0 | [2] 0 | [3] 0 | [4] 0 | [5] 0 | [6] 0 | [7] 0 | [8] 0 | [9] 0 | [10] 0 | [11] 0 | [12] 0 | [13] 0 | [14] 0 | [15] 0

Cc1ccc(-c2csc3ncnc(SCCC(=O)O)c23)cc1
inactive: [1] 0 | [2] 0 | [3] 0 | [4] 0 | [5] 0 | [6] 0 | [7] 0 | [8] 0 | [9] 0 | [10] 0 | [11] 0 | [12] 0 | [13] 0 | [14] 0 | [15] 0

CC[N+](CC)(CCNC(=O)C(=O)NCC[N+](CC)(CC)Cc1ccccc1Cl)Cc1ccccc1Cl [ambenonium]
inactive: [1] 0 | [2] 0 | [3] 0 | [4] 0 | [5] 0 | [6] 0 | [7] 0 | [8] 0 | [9] 0 | [10] 0 | [11] 0 | [12] 0 | [13] 0 | [14] 0 | [15] 0

COc1ccc2c3c([nH]c2c1)[C@H]1C[C@H]2[C@H](C[C@@H](O)[C@H](OC)[C@H]2C(=O)O)CN1CC3 [Reserpinic acid hydrochloride]
inactive: [1] 0 | [2] 0 | [3] 0 | [4] 0 | [5] 0 | [6] 0 | [7] 0 | [8] 0 | [9] 0 | [10] 0 | [11] 0 | [12] 0 | [13] 0 | [14] 0 | [15] 0

CC(C)C1=CC2=CCC3[C@](C)(CCC[C@]3(C)C(=O)O)C2CC1 (stereo not given in full) [Abietic Acid]
inactive: [1] 0 | [2] 0 | [3] 0 | [4] 0 | [5] 0 | [6] 0 | [7] 0 | [8] 0 | [9] 0 | [10] 0 | [11] 0 | [12] 0 | [13] 0 | [14] 0 | [15] 0

CC[N+](C)(C)c1cccc(O)c1 [edrophonium]
inactive: [1] 0 | [2] 0 | [3] 0 | [4] 0 | [5] 0 | [6] 0 | [7] 0 | [8] 0 | [9] 0 | [10] 0 | [11] 0 | [12] 0 | [13] 0 | [14] 0 | [15] 0

COc1ccc(C[C@H](C)NC[C@@H](O)c2ccc(O)c(NC=O)c2)cc1 [formoterol]
inactive: [1] 0 | [2] 0 | [3] 0 | [4] 0 | [5] 0 | [6] 0 | [7] 0 | [8] 0 | [9] 0 | [10] 0 | [11] 0 | [12] 0 | [13] 0 | [14] 0 | [15] 0

CN(C)c1nc(N(C)C)nc(N(C)C)n1 [altretamine]
inactive: [1] 0 | [2] 0 | [3] 0 | [4] 0 | [5] 0 | [6] 0 | [7] 0 | [8] 0 | [9] 0 | [10] 0 | [11] 0 | [12] 0 | [13] 0 | [14] 0 | [15] 0

CCc1nn(CCCN2CCN(c3cccc(Cl)c3)CC2)c(=O)n1CCOc1ccccc1 [nefazodone]
inactive: [1] 0 | [2] 0 | [3] 0 | [4] 0 | [5] 0 | [6] 0 | [7] 0 | [8] 0 | [9] 0 | [10] 0 | [11] 0 | [12] 0 | [13] 0 | [14] 0 | [15] 0

CCCC(=O)Nc1ncnc2c1ncn2[C@@H]1O[C@@H]2COP(=O)(O)O[C@H]2[C@H]1OC(=O)CCC [Dibutyryl-cAMP, sodium salt]
inactive: [1] 0 | [2] 0 | [3] 0 | [4] 0 | [5] 0 | [6] 0 | [7] 0 | [8] 0 | [9] 0 | [10] 0 | [11] 0 | [12] 0 | [13] 0 | [14] 0 | [15] 0

CC(=O)Nc1nnc(S(N)(=O)=O)s1 [acetazolamide]
inactive: [1] 0 | [2] 0 | [3] 0 | [4] 0 | [5] 0 | [6] 0 | [7] 0 | [8] 0 | [9] 0 | [10] 0 | [11] 0 | [12] 0 | [13] 0 | [14] 0 | [15] 0

COc1ncc2cc(C(=O)Nc3cc(C(=O)NCc4cccc(Cl)c4)ccc3Cl)c(=O)[nH]c2n1
inactive: [1] 0 | [2] 0 | [3] 0 | [4] 0 | [5] 0 | [6] 0 | [7] 0 | [8] 0 | [9] 0 | [10] 0 | [11] 0 | [12] 0 | [13] 0 | [14] 0 | [15] 0

CC(C(=O)O)c1cccc(C(=O)c2ccccc2)c1 (stereo not given) [ketoprofen]
inactive: [1] 0 | [2] 0 | [3] 0 | [4] 0 | [5] 0 | [6] 0 | [7] 0 | [8] 0 | [9] 0 | [10] 0 | [11] 0 | [12] 0 | [13] 0 | [14] 0 | [15] 0

NCCNS(=O)(=O)c1ccc(Cl)c2ccncc12 [CKI 7 dihydrochloride]
inactive: [1] 0 | [2] 0 | [3] 0 | [4] 0 | [5] 0 | [6] 0 | [7] 0 | [8] 0 | [9] 0 | [10] 0 | [11] 0 | [12] 0 | [13] 0 | [14] 0 | [15] 0

COc1c2occc2cc2ccc(=O)oc12 [methoxsalen]
inactive: [1] 0 | [2] 0 | [3] 0 | [4] 0 | [5] 0 | [6] 0 | [7] 0 | [8] 0 | [9] 0 | [10] 0 | [11] 0 | [12] 0 | [13] 0 | [14] 0 | [15] 0
